Screening data from PubChem BioAssay.
In the library only some 2.2% were active in any assay of this set; here they are far more common.
aSyn UTR inh: 5' untranslated region of α-synuclein, MLPCN primary screen. 300,000 compounds, 0.82% hits. AID 1813. inhibition, % (tested at 7.5 µM). alpha-synuclein 5'UTR reporter, inhibitor activity; in the data active means inhibition above about 60%;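 further: H4 neuroglioblastoma cells stably carrying SNCA 5'UTR luciferase fusion; 0% = DMSO wells and 100% = positive control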
APP transl inh: APP translation inhibition; 190,000 compounds, 0.82% hits; SH-SY5Y APP 5'UTR-luciferase reporter, luminescence; AID 1285; inhibition, % at 2 µM;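 active means inhibition above a set limit, derived from the sample mean plus 3 SD, cut at about 45% in these data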
Ba/F3 V617F tox: reduce viability of Ba/F3 cells dependent on JAK2V617F. AID 1446. inhibition, % at 5.6 µM. Ba/F3 EpoR-JAK2V617F viability, ATP luminescence. 220,000 compounds, 1.1% hits;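 active means inhibition above the campaign mean plus 3 SD over all tested compounds, cut at about 24% in these data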;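 further: cytokine-independent growth of Ba/F3 cells driven by EpoR plus mutant JAK2; 0% = DMSO-treated cells and 100% = JAK inhibitor I control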
IEC-6 tox: counter-screen for KLF5 inhibitors: cytotoxicity in IEC-6 cells. IEC-6 cytotoxicity, luminescence viability. inhibition, % at 5 µM. 290,000 compounds, 0.78% hits. AID 1825;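 further: 0% = plate median of test compound wells and 100% = cytotoxic reference compound wells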
KLF5 inhibitor: inhibitors of KLF5 expression. DLD-1 KLF5 promoter-luciferase reporter, luminescence. inhibition, % at 5 µM. 290,000 compounds, 0.23% hits. AID 1700;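 active means inhibition above a per-plate limit of that plate's mean compound inhibition plus 3 SD, cut at about 60% in these data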;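 further: 0% = DMSO wells and 100% = LY294002 at 200 µM; higher means less KLF5 promoter-driven luciferase light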
BaF3 tox: parental Ba/F3 viability inhibition as JAK2V617F counter-screen; CellTiter-Glo ATP luminescence; inhibition, % at 5.6 µM; 220,000 compounds, 1.1% hits; AID 1486;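 active means inhibition above a per-campaign cutoff, the mean inhibition of all tested compounds plus 3 SD, cut at about 27% in these data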;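 further: 0% = DMSO wells and 100% = JAK Inhibitor I control wells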
IEC-6 cytotox cf: IEC-6 cytotoxicity, confirmation assay. shares compounds with IEC-6 tox. IEC-6 rat intestinal epithelial viability, luminescence. inhibition, % at 5 µM. 1,900 compounds, 63% hits;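 further: 0% = vehicle and 100% = reference cytotoxic drug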
* hit, by the source's call; . = no result given. Unless noted, no stated cut-off is given here; in the data, active means inhibition above about 22%; inactive means the rest.

SMILES	aSyn UTR inh	APP transl inh	Ba/F3 V617F tox	IEC-6 tox	KLF5 inhibitor	BaF3 tox	IEC-6 cytotox cf
CCc1ccc(NC(=O)C(NS(=O)(=O)c2ccc3c(c2)CCN3C(C)=O)C(C)C)cc1 (centres undefined)	-15	.	.	-4	-24	.	.
COc1cc(C(=O)N/N=C/c2coc3ccccc3c2=O)cc(OC)c1OC	20	.	.	70*	-40	.	2
Cc1cc(C(C)(C)C)cc(C)c1C[n+]1ccc2ccccc2c1	7	.	.	28*	-21	.	22*
COc1cccc(N2CCN(C(=O)c3ccc(CS(=O)c4ccc(Cl)cc4)o3)CC2)c1 (centres undefined)	107*	.	.	81*	53	.	57*
CSc1ccc(/C=C(/NC(=O)c2ccc(C)cc2)C(=O)Nc2cccc(C)c2)cc1	22	-20	2	-1	-20	3	.
CN1CCN(Cc2cc(Cl)c3cccnc3c2OC(=O)c2cccs2)CC1	-11	4	1	8	-9	10	.
COc1ccc(C(c2c(O)ccc3ccccc23)N2CCOCC2)c(OC)c1 (centres undefined)	-55	-74	-1	35*	-38	0	-1
O=C(Oc1c(CN2CCOCC2)cc(Cl)c2cccnc12)c1ccccc1Br	48	.	-3	24*	6	1	21
CCCCCCCn1c2c(c(=N)c3c1CCC3)CCCC2	83*	22	100*	38*	59	88*	37*
Cc1ccc(C(=O)Nc2ncc(Cc3ccccc3)s2)o1	-18	-205	81*	51*	-36	79*	40*
O=C(Cc1ccc(Br)cc1)NCc1ccccc1	-67	.	.	60*	35	.	45*
Cc1ccc(-n2c(O)c(/C=C3/C(c4ccccc4)=Nc4ccccc43)c(=O)[nH]c2=O)cc1	-4	76*	74*	66*	28	61*	60*
CCOc1ccc(S(=O)(=O)NCc2ccccn2)cc1NC(=O)c1ccccc1	37	.	.	.	.	.	.
Cc1ccc(C(=O)Nc2cccc(C(F)(F)F)c2)cc1Nc1cncnc1	-11	.	.	-4	0	.	.
Cc1cc(C(=O)NNc2ccc(Cl)cc2)no1	-16	.	-4	45*	25	1	-4
CCCNC(=O)c1ccc2c(=O)c(O)c(C)[nH]c2c1	23	.	.	.	.	.	.
Cc1cccc(-c2nn(-c3ccccc3)cc2C(=O)N(C)CC(=O)Nc2ccc(N3CCOCC3)cc2)c1	-4	.	.	.	.	.	.
COc1ccccc1C1CC(=O)Nc2cc(C)c(C)cc21 (centres undefined)	63*	.	.	36*	-11	.	6
Cc1cccc(Nc2nc(NCc3ccco3)nc(N3CCOCC3)n2)c1	2	22	-2	31*	-47	8	12
COc1ccccc1N1CCN(C(=O)c2ccc3[nH]c(C)c(C)c3c2)CC1	72*	.	.	73*	58	.	57*
CCCc1cc(=O)n2[nH]cc(-c3ccc(Cl)cc3)c2n1	71*	.	.	23*	-23	.	6
CC(=O)Oc1cccc(C(=O)Nc2ccccc2C(=O)N2CCCC2)c1	-12	.	.	-9	-7	.	.
C=CCn1c(SCC(=O)c2cccs2)nc2sc(CC)cc2c1=O	26	2	-3	30*	-13	0	36*
C/C(=N\N=C1\NC(=O)C(CC(=O)Nc2ccc(C)c(Cl)c2)S1)C(C)(C)C (centres undefined)	-3	-14	-3	6	4	-1	.
Cc1occc1C(=O)N1CCC2(CCCN(Cc3ccc(F)c(F)c3)C2)C1 (centres undefined)	-8	.	.	3	-15	.	.
SMILES	aSyn UTR inh	APP transl inh	Ba/F3 V617F tox	IEC-6 tox	KLF5 inhibitor	BaF3 tox	IEC-6 cytotox cf
Cc1c(C(N)=O)sc2ncn(CC(=O)NCCc3ccccc3)c(=O)c12	-20	-4	0	-2	-21	3	.
CCOc1cccc(-c2nnc3n2N=C(c2cc(OC)ccc2OC)CS3)c1	63*	88*	80*	58*	38	81*	52*
c1ccc(CNc2nc(-c3ccccn3)nc3ccccc23)cc1	33	.	.	11	9	.	.
CCCCN(C)S(=O)(=O)c1ccc(C(=O)Nc2nnc(C3=COCCO3)o2)cc1	3	5	-1	-4	8	-2	.
Cc1ccc[n+](CC(=O)c2ccc(Br)cc2)c1	-1	.	.	0	-26	.	.
CCN(CC)c1ccc2c(Cl)c(Br)c(=O)oc2c1	2	5	1	50*	-25	3	27*
CCCCN=C(Nc1ccc(Cl)cc1)c1cccnc1	0	-17	-2	0	-11	8	.
Cc1oc2c(c1C(=O)NCc1cccnc1)C(=O)c1ccccc1C2=O	107*	95*	94*	102*	-17	101*	105*
Cc1ccc2nc(N/C(=N/S(=O)(=O)c3ccc(F)cc3F)c3ccccc3)sc2c1	-108	-66	2	22*	-58	7	6
CC(=O)C1=C(C)Nc2ncnn2C1c1ccccc1F (centres undefined)	6	.	.	1	-14	.	.
CCOc1ccccc1N1CC(O)=C(c2nc3ccccc3s2)C1=N	54	92*	83*	56*	57	77*	60*
CC(=O)Nc1ccc(S(=O)(=O)N[C@@H](C)C(=O)N2CCN(c3ccccn3)CC2)cc1	5	.	.	.	.	.	.
CC1(C)CC(N2CCCCC2)=CC(=[N+]2CCCCC2)C1	0	8	84*	23*	-14	68*	25*
COc1cccc(CNC(=O)CCS(=O)(=O)c2cc3c(cc2C)NC(=O)CO3)c1	-4	.	.	1	-2	.	.
COc1ccc(NC(=S)NNC(=O)c2ccccc2OC(F)F)cc1	-49	26	76*	39*	-24	55*	23*
COc1cc(OC)cc(C(=O)c2c(C)c(C#N)c3ccccn23)c1	52	.	.	52*	58	.	18
CCOc1ccc2c(c1)C(=O)C(=O)N2CC1COc2ccccc2O1 (centres undefined)	-11	.	.	72*	-6	.	14
C#CC(=O)N(c1ccc(OC)c(OC)c1)C(C(=O)NC1CCCC1)c1cccs1 (centres undefined)	36	17	99*	100*	-2	52*	79*
COc1ccccc1CC(NC(C)=O)C(=O)NC1CCN(C(=O)c2ccc(C)cc2)CC1 (centres undefined)	-27	.	.	-7	-5	.	.
O=c1c2ccccc2nc(N/N=C/c2ccc(O)cc2)n1O	-44	-35	2	2	-22	5	.
CCc1ccccc1N(CC(=O)Nc1cccnc1)S(=O)(=O)c1ccccc1	-4	.	.	-2	-23	.	.
COc1ccc(N2CCN(CCCn3c(=S)[nH]c4ncccc4c3=O)CC2)cc1	25	1	0	30*	-2	5	19
COc1ccc(-n2nc(C(=O)NCC(=O)Nc3cccc(Cl)c3)c3ccccc3c2=O)cc1	36	.	.	-3	-8	.	.
C/C(=N\NC(=O)c1cc(C2CC2)nc2ccccc12)c1ccc(C)s1	18	3	-4	4	-20	3	.
COc1ccc(C(=O)Nc2ccccc2C(=O)Nc2cc(C)ccn2)cc1	-107	.	.	11	-89	.	.
